# Bioassay records: PubChem, several laboratories
# PfM18AAP inh – PfM18AAP enzyme inhibition | recombinant PfM18AAP, H-Glu-NHMec fluorogenic cleavage | 290,000 tested, 1.2% active | inhibition, % at 7.35 µM;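 active means inhibition above the campaign mean inhibition over all tested compounds plus 3 SD, cut at about 28% in these data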;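 further: 0% = plate median of test compound wells and 100% = 2 mM ZnCl2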
# ALR H2O2 inh – human ALR oxidase inhibition via reduced H2O2; 290,000 tested, 3.8% active; inhibition, % (concentration not given with the values); P55789; purified ALR, DTT oxidation, H2O2 HRP-luminol luminescence;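 active means mean replicate inhibition above about 79%, with every replicate also reaching it, limit read from the data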
# Target sequence (P55789 whole entry, looked up): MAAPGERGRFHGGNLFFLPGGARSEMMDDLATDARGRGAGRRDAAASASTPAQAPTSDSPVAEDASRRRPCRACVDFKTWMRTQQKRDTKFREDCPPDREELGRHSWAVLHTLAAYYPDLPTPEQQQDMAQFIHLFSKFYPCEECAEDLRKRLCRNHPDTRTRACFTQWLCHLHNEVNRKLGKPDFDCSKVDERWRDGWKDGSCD
# Granule exo inh – lytic granule exocytosis inhibition. TALL-104 LAMP-1 surface exposure, flow cytometry; cells stimulated with thapsigargin and PMA. inhibition, % at 10 µM. 360,000 tested, 0.66% active. AID 651702;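 active means inhibition above about 55%, limit read from the data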
# JMJD2C inh – human JMJD2C demethylase inhibition. Q9H3R0. inhibition, % at 2.35 µM. GST-JMJD2C(1-420) H3K9me3 demethylation, DELFIA europium. 330,000 tested, 0.069% active;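 active means more than half of a compound's replicate wells show inhibition beyond 50%, single wells judged on their own value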;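 further: signal counts dimethyl H3K9 product captured on neutravidin plate; 0% = median of DMSO wells and 100% = 0.3 times that DMSO median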
# Target sequence (Q9H3R0 1-420 limits assumed): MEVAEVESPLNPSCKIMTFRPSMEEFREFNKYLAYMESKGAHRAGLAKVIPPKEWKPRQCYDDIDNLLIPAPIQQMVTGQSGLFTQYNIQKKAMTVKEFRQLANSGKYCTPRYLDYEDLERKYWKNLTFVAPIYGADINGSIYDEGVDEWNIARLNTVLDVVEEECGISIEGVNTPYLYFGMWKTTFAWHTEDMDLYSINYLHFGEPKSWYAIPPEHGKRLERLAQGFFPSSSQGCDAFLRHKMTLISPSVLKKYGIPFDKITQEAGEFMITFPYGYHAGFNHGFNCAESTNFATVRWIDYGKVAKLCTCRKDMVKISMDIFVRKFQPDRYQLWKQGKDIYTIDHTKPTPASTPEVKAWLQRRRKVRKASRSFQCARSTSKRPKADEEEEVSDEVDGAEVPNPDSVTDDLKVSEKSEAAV
# SMARCA2 act – increases SMARCA2 function in MMTV reporter cells | MG213 cells, MMTV-luciferase reporter, dexamethasone, overnight | activation, % at 9.1 µM | 370,000 tested, 1% active | AID 652017; in the data active means activation above about 7.8%;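 further: 0% = vehicle wells and 100% = reference activator wells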
# MIN6 prolif – induces beta-cell replication in MIN6 cells | MIN6 cells proliferation, ATPlite luminescence, 48 h; cells starved in 0.2% serum; 100% = growth in 10% serum | proliferation, % at 10 µM | 330,000 tested, 0.29% active | AID 2380;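 active means compounds whose signal lies at least 3.5 SD above the mean of all wells on their plate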;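 further: 0% = DMSO-treated cells in low-serum medium and 100% = 10% serum control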
# Active calls of the source: *; ? = inconclusive; · = no result shown. A selection: hits, their analogues and other compounds. The true share with any hit is near 5.4%.
SMILES,PfM18AAP inh,ALR H2O2 inh,Granule exo inh,JMJD2C inh,SMARCA2 act,MIN6 prolif
O=S(=O)(c1cc(O)ccc1O)c1cccc2c(S(=O)(=O)c3cc(O)ccc3O)cccc12,·,92.7*,-0.4,2.8,1.6,-3.3
Fc1ccc(Nc2nc(N3CCOCC3)c3ccccc3n2)cc1,·,92.8*,0.8,-3.2,-1.9,-2.8
Cc1ccc(-n2c(-c3nn(C)c(C)c3Cl)n[nH]c2=S)cc1,7.5,86.3*,2.2,1.7,1.5,-1.9
O=C(O)c1cccc(S(=O)(=O)Nc2ccc3c(c2)OCO3)c1,4.7,-11.5,0.6,-2.4,0.3,-3.1
O=C1CC(Nc2ccc(N3CCOCC3)cc2)C(=O)N1Cc1ccccc1 (configuration not stated),20.9,97.5*,0.5,-2.5,-2.9,-1.6
C=CCN1C(=O)[C@H](CC(=O)N2CCC(c3ccccc3)CC2)[C@@]2(C(=O)OCC)CCCC=C12,·,·,·,·,-3.9,·
c1ccc(N2CCN(c3ccccc3)C2c2ccncc2)cc1,-0.2,86.2*,-0.2,-1.9,-1.1,-1.2
Cc1cc(=O)n2nc(N3CCCC(C(=O)Nc4cccc(C)c4C)C3)sc2n1 (configuration not stated),·,·,1.8,·,-3.8,·
COc1ccc(/C=N/Nc2cc(C)nc3ccc(OC)cc23)c(OC)c1,7.3,85.7*,51.9,-14.6,-7.4,-5.0
COc1ccccc1NC(=O)Nc1ncccc1C,0.0,98.0*,-4.3,10.7,-1.1,1.2
CCOC(=O)C1(C)NC(c2ccc(O)cc2)C2C(=O)N(c3ccccc3)C(=O)C21 (configuration not stated),-4.6,-4.8,-0.7,-1.3,1.9,-0.8
COc1ccc(Nc2nnc(C)c(=O)[nH]2)cc1,4.7,-10.1,-3.3,-1.4,-0.2,-1.5
O=C(CCc1nc(-c2ccccc2F)no1)NCCc1cccc(F)c1,·,·,·,·,-7.0,·
CCC(=O)N1CCc2cc(S(=O)(=O)CCC(=O)Nc3ccc(C)cn3)ccc21,-0.2,98.8*,-9.9,15.3,-0.1,-1.2
Cc1ccc(-c2cc(C(=O)Nc3c(C)n(C)n(-c4ccccc4)c3=O)[nH]n2)c(O)c1,9.2,0.8,1.3,-10.0,-2.7,3.0
NC(=O)c1ccc(-n2c(CCC(=O)O)ccc2-c2cccs2)cc1,6.2,84.0*,-4.5,9.5,0.9,1.0
O=C(Cc1ccc(Br)cc1)N1CCN(c2ccccc2)CC1,-11.5,97.6*,2.4,-10.2,5.4,-1.2
COc1ccc(-c2n[nH]c(=S)n2-c2ccc(C)cc2)cc1OC,-5.0,89.5*,7.6,12.7,-1.0,-3.7
C=CCNC(=O)CN(C(=O)c1ccncn1)c1cccc(Br)c1,·,·,·,·,1.3,·
COc1ccccc1/C=N/Nc1cc(C)nc2ccc(C)cc12,-3.1,99.1*,-7.4,0.7,-1.9,-2.5
Cc1ccc(NC(=O)OC2CC3CC2[C@H]2CCCCN2C3)cc1C (some centres not stated),·,·,·,·,-0.8,·
COc1ccccc1NC(=O)COC(=O)c1[nH]c(=O)[nH]c(=O)c1N,·,-11.9,3.1,53.2*,-2.9,0.3
COc1cc(/C=N/NC(=O)c2cc(-c3ccco3)nc3ccccc23)cc(OC)c1O,12.0,97.2*,-2.3,8.5,-4.2,-3.0
CCN1CCN(CCCNC(=O)c2ccc3c(c2)N(Cc2ccccc2)CCS3)CC1,4.1,98.9*,3.5,0.3,0.5,-0.8
COc1cc(OC)c2ccc(=O)oc2c1C(CC(=O)N1CCOCC1)c1ccc(N(C)C)cc1 (configuration not stated),·,98.0*,-7.2,-1.5,-1.0,-1.3
SMILES,PfM18AAP inh,ALR H2O2 inh,Granule exo inh,JMJD2C inh,SMARCA2 act,MIN6 prolif
CCOc1ccc(CCNC(=O)CS(=O)Cc2nc(-c3ccccc3C)oc2C)cc1OCC (configuration not stated),-3.5,98.7*,0.4,-33.7,-1.0,-0.9
CC(=O)NC1C(=O)N=C(SCC(=O)Nc2sc3c(c2C#N)CCCCCC3)NC1=O (configuration not stated),10.0,98.9*,-3.5,-10.6,-1.4,-1.1
O=C(/C=C/c1ccco1)NCC1OCCc2ccccc21 (configuration not stated),-15.6,98.1*,14.3,2.1,-0.1,-2.5
O=Cc1cccnc1SCc1ccccc1,·,-2.0,64.4*,-4.8,4.1,-3.6
CN(C)CCCNS(=O)(=O)c1ccc(NC2CCCCCC2)c([N+](=O)[O-])c1,2.0,-4.2,60.1*,-2.6,-6.1,-3.9
CC(C)[C@@H]1Cc2[nH]n(C)c(=O)c2[C@H](c2ccc(Cl)cc2)O1,·,·,-3.1,·,-3.5,·
O=C(NCCN1CCOCC1)c1cc2sccc2n1Cc1ccc(Cl)cc1,3.5,·,1.8,-4.2,2.4,-2.2
COC(=O)[C@]12C[C@H](CC(=O)N3CCN(C(=O)c4ccco4)CC3)C(=O)N(Cc3ccc(Cl)cc3Cl)C1=C[C@H](C(C)C)O[C@@H]2C1CC1,·,·,·,·,-2.0,·
O=C1Oc2ccccc2C(=O)/C1=C\N1CCN(c2ccccc2)CC1,-3.3,97.2*,-0.7,-2.9,-4.2,-0.8
Cc1ccc(C(=O)NN2CCOCC2)cc1[N+](=O)[O-],-2.5,0.9,2.1,0.8,-0.5,-1.4
O=C1C2C3C=CC(CNS(=O)(=O)c4ccccc4[N+](=O)[O-])(O3)C2C(=O)N1c1ccccc1 (configuration not stated),-10.6,-11.2,53.9,0.9,-0.2,-0.2
CCc1ccc(C(=O)/C=C/c2ccc([N+](=O)[O-])o2)cc1,3.7,9.9,32.6,-0.4,1.2,-6.2
OCc1ccc(-c2nn(Cc3ccccc3)c3ccccc23)o1,·,92.5*,38.4,33.2,3.0,-0.3
CC1=C(C(=O)Nc2ccccc2)C(c2ccco2)NC(=O)N1 (configuration not stated),2.4,·,2.5,1.8,-0.7,-1.3
O=C(NCCN1CCOCC1)c1cc2sccc2n1Cc1ccc(F)cc1,-5.2,96.6*,0.9,0.2,5.3,0.0
Cc1cc(C)nc(SCC(=O)NNC(=O)c2ccccc2C)n1,1.2,0.1,-0.9,-3.2,-0.6,-1.3
CCCc1[nH][nH]c(=O)c1C(c1ccc(Cl)cc1)C(C#N)C#N (configuration not stated),-3.5,66.2,-2.0,?,-4.8,-4.4
CC1CCC(C(C)C)C(OCC(O)C[N+]2(C)CCCCC2)C1 (configuration not stated),1.5,99.3*,5.4,2.7,-5.5,-2.2
O=C1C(=Cc2cccs2)C(=O)c2ccccc21,10.6,6.5,-1.3,5.0,-1.8,-1.5
COC(=O)c1ccc(N)c2c(N)ccc(C(=O)OC)c12,·,·,·,·,-4.1,·
CCc1nc2ccc(C(=O)Nc3cccc(OCC(=O)N(C)C)c3)cn2c1N(C=O)Cc1ccc(OC)cc1,·,·,-5.6,·,-1.8,·
CN(CC(=O)Nc1ccccc1C(F)(F)F)C(=O)C1=COCCO1,·,-2.0,-1.6,-3.9,-4.2,0.5
COc1ccccc1NC(=O)OCCCN1CCC2(CCC(C)CC2)C1=O (configuration not stated),·,·,·,·,-0.7,·
C=CCN1[C@H](CC(C)C)COc2cccc(F)c2S1(=O)=O,·,·,·,·,-1.5,·
Cc1cccc(NC(=O)CC2Nc3cccc4cccc(c34)NC2=O)c1 (configuration not stated),3.5,19.9,-1.0,51.4*,-0.9,-3.8
